This is an account of results in PubChem BioAssay AID2279 (Southern Research Specialized Biocontainment Screening …, 2010).

Results with a measured potency or affinity are listed apart. Calls of active or inactive are those of the source. How the calls were made is not given here.

This assay can be described thus: CCR5-tropic HIV-1 fusion blockers – cell-based, CCR5-tropic Env, dose response (AID 2279). As to conditions: CCR5-tropic HIV-1 Env, reporter read-out; series mostly up to 50 µM.
Take `CCCCCC(=O)Cc1cc(O)cc2c1C(=O)Oc1cc(O)c(C(=O)O)c(CCCCC)c1O2`: the result was inactive.
Turning to `COc1ccc(C(=O)COC(=O)c2ccccc2NS(=O)(=O)c2ccc(O)c([N+](=O)[O-])c2)cc1`, the result was inactive.
In the case of `COc1cc(NS(=O)(=O)c2ccc(Nc3nc(-c4ccccc4)cs3)cc2)nc(OC)n1`, the result was inactive.
Regarding `O=C(CN1C(=O)S/C(=C\C=C\c2ccccc2)C1=O)Nc1ccccc1C(=O)O`, the result was inactive.
As for `Cc1ccccc1N/N=C/c1sc(=O)n(Cc2cccc(C(=O)O)c2)c1Cl`, the outcome was inactive.
For `COc1ccc(O)c(C(=O)c2cc(SCC(=O)O)c3nc4sc5c(c4c(=O)n3c2)CCCC5)c1` the value was “inactive”; for `CC(C)COc1ccc(-c2nn(-c3ccccc3)cc2/C=C2/SC(=S)N(CC(=O)O)C2=O)cc1`, “inactive”; for `O=C(O)CCN1C(=O)/C(=C\c2cccc(Oc3ccccc3)c2)SC1=S`, “inactive”.
For the compound `O=C(O)c1[nH]c2ccccc2c1C(c1cc(Br)ccc1O)c1c(C(=O)O)[nH]c2ccccc12`, the outcome was inactive.
For `CCCCCNC(=O)c1ccc2c(=O)[nH]c3c(C(=O)NCC4CCCO4)sc(=S)n3c2c1` (stereo not given) the value was “inactive”.
On to `O=C(O)COc1ccc(/C=C/C(=O)c2ccc(C3CCCCC3)cc2)cc1`, for which the result was inactive.
For `COC(=O)c1sc(-c2ccc(C(C)(C)C)cc2)cc1NC(=O)CSCC(=O)O` the value was “inactive”; for `Cc1c(CCC(=O)O)c(=O)oc2c(C)c3occ(-c4ccc(Cl)cc4)c3cc12`, “inactive”; for `CCCCCCc1c(C)c2ccc(OCC(=O)N[C@@H](Cc3ccccc3)C(=O)O)cc2oc1=O`, “inactive”.
For `O=C(O)c1ccc(Cl)c(S(=O)(=O)Nc2ccccc2C(=O)Nc2ccc(Cl)cc2)c1` the value was “inactive”.
Regarding `O=C(CCN1C(=O)/C(=C/c2ccco2)SC1=S)Nc1ccc(C(=O)O)c(O)c1`, the result was inactive.
For `Oc1c(Br)cc(Br)c(/C=N/n2c(-c3ccccc3)n[nH]c2=S)c1Br` the value was “inactive”; for `COc1cc(/C=C2\C(=N)N3N=C(S(C)(=O)=O)SC3=NC2=O)ccc1OC(=O)c1cccs1`, “inactive”.
`Cc1cc(Cl)ccc1OC(C)C(=O)Nc1ccc(S(=O)(=O)Nc2cnc3ccccc3n2)cc1` (stereo not given): the result was inactive.
For `COc1ccc(NC(=O)c2c[nH]n3c(=O)cc(C4CCN(C(=O)OC(C)(C)C)CC4)nc23)cc1Cl` the value was “inactive”.
